# From PubChem
# KLK7 zymogen act: proKLK7 (human) activation, primary screen | activation, % at 7 µM | 370,000 tested, 0.9% active | AID 652039 | P49862 | purified proKLK7, EDANS-DABCYL substrate fluorescence; 100% is mature enzyme control, 0% vehicle;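 active = activation above the mean of all tested compounds plus 3 SD, computed per campaign excluding outliers beyond control limits, cut at about 13% in these data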
# rCAG RNA binder: r(CAG) repeat RNA binding | TO-PRO-1 dye displacement fluorescence | inhibition, % at 3 µM | 370,000 tested, 1.3% active;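 active = inhibition above the plate cutoff, the mean of all test compounds on that plate plus 3 SD, cut at about 35% in these data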;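 also: 0% = DMSO alone and 100% = 100 µM mitoxantrone as full dye displacement; higher means more dye released from RNA so lower well fluorescence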
# Pemphigus Ab inh: inhibitors of pemphigus antibody binding to human desmoglein-3 | 310,000 tested, 0.48% active | binding (percent of control), % at 10 µM | P32926 | DSG3-coupled beads, scFv-anti-DSG3-GFP binding, flow cytometry; stronger effect = lower value;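 active = binding more than 3 SD below its plate's average and above zero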;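 also: hits lower antibody fragment binding to DSG3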
# ADAM17 inh: ADAM17 inhibition, QFRET primary screen | recombinant ADAM17, EDANS/DABCYL FRET peptide cleavage | 370,000 tested, 0.83% active | P78536 | inhibition, % at 6.95 µM | AID 720648;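 active = inhibition above the mean of compounds lying between control limits plus 3 SD, set per campaign, cut at about 8.5% in these data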;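 also: 0% = DMSO-only wells as the low control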
# ADAM10 inh: ADAM10 inhibition, QFRET primary screen; inhibition, % at 7 µM; recombinant ADAM10, EDANS/DABCYL FRET peptide cleavage, 3 h; 370,000 tested, 0.62% active;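 active = inhibition above a per-campaign cutoff equal to the mean of compounds falling between control-based bounds plus 3 SD, cut at about 20% in these data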;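 also: 0% = DMSO wells while the 100% control is not disclosed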
# MPTP inh: blocks calcium-induced mitochondrial swelling | isolated mouse mitochondria, Ca2+ swelling absorbance, 30 min | inhibition, % at 10 µM | 360,000 tested, 1.4% active | AID 602449;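 active = inhibition of 50% or more, scaled per plate between neutral and stimulator controls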;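 also: 0% = DMSO wells given calcium and 100% = 1 mM EGTA wells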
# MPTP counter: mitochondrial membrane potential, counter-screen; shares compounds with MPTP inh; isolated mitochondria, Rhodamine 123 fluorescence; inhibition, % at 10 µM; 5,000 tested, 78% active; AID 624504; in the data active = inhibition above about 22%;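 also: 0% = DMSO vehicle and 100% = positive control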
# MPTP swell DR: dose response confirmation of mitochondrial permeability transition pore inhibitors; shares compounds with MPTP inh; isolated mitochondria swelling, absorbance; IC50, µM; 780 tested, 58% active; AID 651561; in the data active = IC50 below about 20 µM
# MPTP counter DR: MPTP inhibitor counter-screen activity, dose response; shares compounds with MPTP inh; isolated mitochondria counterscreen, fluorescence read-out; IC50, µM; 780 tested, 49% active; AID 651564; in the data active = IC50 below about 80 µM
# * hit, by the source's call; i = inactive; . = no result shown; + = active, no number. Only some compounds are listed: those with a hit (about 4.7% of all), similar ones and a draw of the others.
SMILES,KLK7 zymogen act,rCAG RNA binder,Pemphigus Ab inh,ADAM17 inh,ADAM10 inh,MPTP inh,MPTP counter,others
CCCCCCCCN1C(=O)[C@@H](CC(=O)N2CCN(C(=O)C3CC3)CC2)C[C@@]2(C(=O)OC)C1=C[C@H](C1CCCC1)O[C@@H]2C,1,8,.,2,14,.,.,
COC1(NS(=O)(=O)c2ccc(Br)cc2)C(C)=CC(=O)C=C1C,0,-3,103,-6,-6,78*,4,MPTP swell DR=i;MPTP counter DR=>80
COc1ccc(NC(=O)Nc2ccc3c(c2)N(C)C(=O)CS3)cc1Cl,0,11,94,5,-1,93*,68*,
C/C(N)=C(/C#N)C(=O)CSc1nnc(-c2ccc3c(c2)OCO3)o1,0,-1,99,1,2,0,.,
CCNC(=O)Nc1cc(S(=O)(=O)Nc2ccc(OC)cc2)ccc1N1CCOCC1,.,.,.,.,.,94*,93*,
O=C(Nc1ccc(F)cc1)Nc1ccc2c(c1)CCC2,0,1,98,7,-7,23,.,
CCOC(=O)c1ccc(Nc2ccc(-c3ccc(OC)c(OC)c3)nn2)cc1,0,7,86*,0,4,0,.,
CC1=C(C)/C(=N\OS(=O)(=O)c2ccc(C)cc2)C=CC1=O,-1,2,101,6,1,98*,104*,
COc1ccccc1C(CNC(=O)CNC(=O)c1cccc(Cl)c1)N1CCCC1 (centres undefined),0,-4,104,-5,-11,-1,.,
COC(=O)Cc1cc(=O)n2[nH]c(C)cc2n1,1,3,100,-7,-3,+,2,MPTP swell DR=>100;MPTP counter DR=>80
CCN1CC(CN(C)Cc2cn(-c3ccc(C)cc3)nc2-c2ccc(F)cc2)CC1=O (centres undefined),1,-2,105,2,10,-2,.,
NC(N)=Nc1nc(-c2ccccc2)c2cc(F)ccc2n1,12,22,101,-97,-299,82*,2,MPTP swell DR=6.2*;MPTP counter DR=47*
C=CC[C@@H](CC(=O)N[C@@H](CO)Cc1ccccc1)C(=O)N[C@H](COC(=O)[C@@H](CC=C)Cc1ccc(F)cc1)Cc1c[nH]c2ccccc12,1,-1,97,7,12,3,.,
O=C(Cc1ccc(Cl)cc1)Nc1ccc(-c2cc3ccccc3oc2=O)c(Cl)c1,-34,21,124,-94,-250,64*,71*,
COc1cc(C(O)c2nc(-c3cc4ccccc4o3)cs2)ccc1F (centres undefined),1,5,.,8,15,59*,80*,
O=C(/C=C/c1ccccc1Cl)c1ccccc(=O)c1O,0,20,99,-1,-9,3,.,
Cc1cc(NC(=O)Cc2c(C)[nH]c3ccccc23)ccc1Oc1cccnc1,-2,13,.,-15,-34,.,.,
COc1ccc(-c2c[n+]3c4n2CCCCC4=C(c2ccc(Br)cc2)C3)cc1,-3,16,100,-3,3,56*,68*,
c1ccc(CNc2nc(NCCOc3ccccc3)c3sccc3n2)cc1,0,4,.,2,11,15,.,
N#Cc1cc(Sc2ccccn2)c([N+](=O)[O-])cc1C#N,1,31,113,-13,-39,0,.,
CCOC(=O)N1CCc2c(sc3ncn(C)c(=O)c23)C1,1,0,113,-3,-1,-1,.,
O=S(=O)(c1ccc(F)cc1)N1CCC(c2nc3ccccc3o2)CC1,0,1,.,-2,-2,.,.,
COc1cc(NC(=O)COc2cc(O)c3c(c2)OC(C)(C)CC3=O)cc(OC)c1OC,0,-5,103,2,-11,99*,98*,
CCOC(=O)C1(CCOc2ccccc2)CCN(Cc2ccc(OC)cc2)CC1,1,-8,136,2,5,87*,36*,
Cc1cn(CCC(=O)Nc2ccc(N3CCOCC3)cc2)c2ccccc12,0,-2,.,1,1,0,.,
O=C(Nc1ccc(Cl)c([N+](=O)[O-])c1)c1ccco1,0,-1,118,0,4,0,.,
